About 2,600 (16%) of roughly 16,000 compounds were called active. Inconclusive results (about 20%) are left out. Calls come from the whole dose curve; as a rule, active = well fitted curve in the direction sought with a large enough effect; inconclusive = small, poorly fitted or top-dose-only effect, or effect the other way; inactive = no such curve, though single readings can be large or run the other way. Not all results are given here.
Each compound was assayed against Cytochrome P450 2D6 (Homo sapiens) (UniProt P10635) (assay: Cytochrome panel assay with activity outcomes). Settings: recombinant CYP, pro-luciferin dealkylation, luminescence, p450-cyp2d6; series mostly up to 57.1 µM.
% is set by controls: 0 for no effect and ±100 for the full control effect.

Chain of Cytochrome P450 2D6 (Homo sapiens) (P10635 whole entry, looked up): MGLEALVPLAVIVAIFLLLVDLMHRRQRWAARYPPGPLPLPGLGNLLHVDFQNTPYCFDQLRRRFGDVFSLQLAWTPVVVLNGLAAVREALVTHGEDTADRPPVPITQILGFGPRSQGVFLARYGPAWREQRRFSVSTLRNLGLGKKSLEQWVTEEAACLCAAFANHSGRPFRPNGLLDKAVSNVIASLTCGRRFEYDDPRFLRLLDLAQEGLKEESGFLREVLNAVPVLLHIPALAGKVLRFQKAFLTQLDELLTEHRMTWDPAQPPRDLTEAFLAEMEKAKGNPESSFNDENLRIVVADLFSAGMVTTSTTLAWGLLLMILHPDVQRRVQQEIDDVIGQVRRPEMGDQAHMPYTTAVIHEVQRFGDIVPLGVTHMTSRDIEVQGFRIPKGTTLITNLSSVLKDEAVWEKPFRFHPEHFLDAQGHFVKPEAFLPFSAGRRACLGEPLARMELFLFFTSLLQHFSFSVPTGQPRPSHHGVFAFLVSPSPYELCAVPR

Row | SMILES | AC50 | activity, negative = inhibition
1 | Cn1c(=O)c(-c2ccccc2)nc2cnc(Oc3ccccc3)nc21 | inactive | 
2 | Cc1ccsc1/C=N/Nc1nc(Cl)c(Cl)cc1Cl | inactive | 
3 | CNc1ncnc2c1ncn2[C@H]1C[C@@H](OP(=O)(O)O)[C@H](COP(=O)(O)O)O1 | inactive | 
4 | COc1ccccc1N1CCN(CCn2c(=O)[nH]c3c([nH]c4ccccc43)c2=O)CC1 | inactive | 
5 | Cc1ccc(OC(=O)c2ccc(N3CCOCC3)c([N+](=O)[O-])c2)cc1 | inactive | 
6 | COc1ccc(CCN(C)CCC(=O)Nc2c(C)cc(C)cc2C)cc1OC | inactive | 
7 | CCc1nnc2sc(-c3ccc(NC(=O)c4ccco4)cc3)nn12 | inactive | 
8 | CN1[C@H](CC(=O)c2ccccc2)CCC[C@H]1C[C@H](O)c1ccccc1 | 25.1 µM (active) | 
9 | Cc1cc(C)cc(-n2c(C)cc(C=C(C#N)C#N)c2C)c1 | inactive | 
10 | O=C1C(=O)c2ccccc2C(O)=C1C1CCC(c2ccc(Cl)cc2)CC1 (centres undefined) | inactive | 
11 | CC(C)NC(=O)N1CC2(CCN(C(=O)c3ccncc3)CC2)C1 | inactive | 
12 | O=C(NCc1cc(F)cc2c1OCCO2)[C@H]1C[C@@H]1[C@H](NP(=O)(c1ccccc1)c1ccccc1)c1ccccc1 | inactive | 
13 | COC(=O)[C@H](C)[C@@H]1C[C@@]1(C)[C@@H](NC(=O)OCc1ccccc1)c1ccccc1 | inactive | 
14 | C[C@@]12CC[C@@H]3c4ccc(O)cc4CC[C@H]3[C@H]1C[C@@H](O)[C@H]2O | inactive | 
15 | CCN(CC)C(=O)C1CCN(S(=O)(=O)c2ccc3oc4ccccc4c3c2)CC1 | inactive | 
16 | c1cncc(-c2cc(-c3cc(-c4cccnc4)n[nH]3)[nH]n2)c1 |  | -12.7% [at 11.4 µM] (inactive)
17 | O=c1ncn(-c2ccccc2F)c2ncccc12 | inactive | 
18 | CCc1ccc(CSc2nccn2-c2ccccc2)cc1 | 17.8 µM (active) | 
19 | COc1cccc(-c2nc(NCc3cccs3)c3ccccc3n2)c1 | 12.6 µM (active) | 
20 | CCC#CCOCC(=O)Nc1ccccc1 | inactive | 
21 | O=C(Cc1cccs1)N/N=C/C(Br)=C/c1ccccc1 | inactive | 
22 | OCCN(C=NC1=NN(c2cccc(C(F)(F)F)c2)CC1)CCO | inactive | 

Row | SMILES | AC50 | activity, negative = inhibition
23 | CC(=O)c1ccc(NC(=O)C2(c3ccccc3)CCOCC2)cc1 | inactive | 
24 | N#Cc1cccc(NC(=O)N2CCCC3(CCN(C(=O)c4cc(C(F)(F)F)cc(C(F)(F)F)c4)CC3)C2)c1 | inactive | 
25 | Clc1ccc(Cc2nc(-c3cccnc3)no2)cc1 | 1.78 µM (active) | 
26 | CN(C)c1ncnc2ccc(-c3ccccc3C#N)cc12 | inactive | 
27 | Cc1ccc(CSc2nnc3c(n2)OC2(Nc4ccccc4-3)C(=O)Nc3ccc(F)cc32)cc1 (centres undefined) | 25.1 µM (active) | 
28 | O=C(O)Cc1c(O)ccc2ccccc12 |  | 2.9% [at 11.4 µM] (inactive)
29 | NC(N)=N/N=C\c1ccc(C2CCNCC2)cc1 |  | -11% [at 11.4 µM] (inactive)
30 | COCCNC(=O)CCn1c(=O)oc2ccccc21 | inactive | 
31 | Cc1ccccc1NC(=O)CSc1nc(N2CCCCC2)nc(N2CCCCC2)n1 | inactive | 
32 | COc1ccc(CNc2nc(-c3ccc(C(=O)N(C)C)cc3)nc3ccccc23)c(OC)c1 | inactive | 
33 | CC1CCCC(C)N1CCNC(=O)Cn1nc(-c2ccccc2)ccc1=O (centres undefined) | 22.4 µM (active) | 
34 | O=C1[C@H]2[C@H]3[C@H](O)[C@H](O)C/C(=N/OCc4ccccc4)[C@@H]3CC[C@@H]2C(=O)N1C[C@@H]1CCCO1 |  | 10% [at 11.4 µM] (inactive)
35 | O=C(CO)N/N=C/c1ccccc1F | inactive | 
36 | COc1ccccc1-c1nccc(NC2CCNCC2)n1 | inactive | 
37 | Oc1ccccc1-c1cc(-c2ccccc2)no1 | inactive | 
38 | Fc1cc(Br)ccc1NC(=S)NCCc1ccccc1 | 20 µM (active) | 
39 | CCCCCCCCCCCCCCCC(=O)C(F)(F)F | inactive | 
40 | Cc1cc(C(=O)O)c(=O)[nH]c1C | inactive | 
41 | CN1CCC(=C2c3ccccc3CCc3sccc32)CC1 | 1.26 µM (active) | 
42 | Cc1ccc(C2/C(=C(/O)c3ccc(Cl)cc3)C(=O)C(=O)N2CC2CCCO2)o1 (centres undefined) | inactive | 
43 | N#CCCn1c(=O)cnc2cnc(N3CCNCC3)nc21 | inactive | 
44 | COc1ccc2[nH]cc(CCNc3nc(-c4ccc(N(C)C)cc4)nc4ccccc34)c2c1 | 7.94 µM (active) | 

Row | SMILES | AC50 | activity, negative = inhibition
45 | Cc1sc2ncn(CC(=O)NCCCC(=O)N3CCN(c4ncccn4)CC3)c(=O)c2c1C | inactive | 
46 | Cc1nc(NS(=O)(=O)c2ccc(Br)cc2)c2c3c(sc2n1)CCC3 | inactive | 
47 | COc1ccc(CNc2ncncc2-c2ccccc2OC)c(OC)c1 | 12.6 µM (active) | 
48 | NC(=O)c1ccc(N2CCCCC2)c(N2C(=O)C3CC=CCC3C2=O)c1 (centres undefined) | inactive | 
49 | C/C(CC(=O)Nc1ccccn1)=N\NC(=O)C(=O)Nc1cccc(Cl)c1C | inactive | 
50 | COC(=O)[C@@]1(Cc2ccccc2)[C@H]2c3cc(C(=O)N4CCCC4)n(Cc4cccc5ccccc45)c3C[C@H]2CN1C(=O)c1ccccc1 | inactive | 
51 | CNC(=O)[C@@H]1O[C@@H](n2cnc3c(NCc4ccc(N)cc4)ncnc32)[C@@H](O)[C@H]1O | inactive | 
52 | C=CCOc1c(Br)cc(CNc2ccc(NC(=O)C(C)C)c(OC)c2)cc1OC | inactive | 
53 | O=C(c1ccncc1)N1CCC2(CCCN(C(c3ccccc3)c3ccccc3)C2)CC1 | 0.0398 µM (active) | 
54 | CC(C)NC(=O)N1CCCC2(CCN(C(=O)c3ccncc3)CC2)C1 | inactive | 
55 | CSc1ccc(NC(=O)NCCCN2CCN(c3ccccc3F)CC2)cc1 | 3.55 µM (active) | 
56 | C[C@](N)(C(=O)O)c1ccc(-c2nn[nH]n2)cc1 | inactive | 
57 | O=c1c(-c2ccccc2)nc2cnc(N3CCNCC3)nc2n1C1CC1 | inactive | 
58 | COc1cccc(OCC(=O)NN=C2c3ccccc3-c3ccccc32)c1 | inactive | 
59 | c1c[nH]c(CN2CCN(Cc3ncc[nH]3)CC2)n1 |  | -3.74% [at 11.4 µM] (inactive)
60 | O=C(NC1CCCCC1)c1ccc(COCC(F)(F)F)o1 | inactive | 
61 | O=C1[C@H]2[C@H]3[C@H](O)[C@H](O)C/C(=N/OCc4ccccc4)[C@H]3CC[C@@H]2C(=O)N1C[C@@H]1CCCO1 |  | 4.75% [at 11.4 µM] (inactive)
62 | COc1ccc(-n2c(=O)c(-c3cn(C)c4ccccc34)nc3cncnc32)cc1 | inactive | 
63 | COC(=O)[C@@]1(Cc2ccc(OC)cc2)[C@@H]2C(=CC(=O)[C@H]2CC(=O)C(=O)N(C)C)CN1C(=O)c1ccccc1 | inactive | 
64 | CC(=O)CSc1nnc(Cc2ccc([N+](=O)[O-])cc2)o1 | inactive | 

Reference: PubChem BioAssay AID1851 (National Center for Advancing Translational Sciences (NCATS), 2009)
